Calls of active or inactive are those of the source.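 Rule for the calls: active = calcium signal above 60% of the top acetylcholine response at human muscarinic M5 receptors, as a positive modulator; inactive = the rest.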
target: Muscarinic acetylcholine receptor M2 (Homo sapiens) (UniProt P08172); experiment: M2 receptor positive allosteric modulation, selectivity assay for M5 PAM discovery project, cell-based, human M2 (AID 743096); details: CHO-K1 hM2/Gqi5, calcium flux, ACh EC20 potentiation; series mostly up to 30 µM
Sequence (P08172 whole entry, looked up): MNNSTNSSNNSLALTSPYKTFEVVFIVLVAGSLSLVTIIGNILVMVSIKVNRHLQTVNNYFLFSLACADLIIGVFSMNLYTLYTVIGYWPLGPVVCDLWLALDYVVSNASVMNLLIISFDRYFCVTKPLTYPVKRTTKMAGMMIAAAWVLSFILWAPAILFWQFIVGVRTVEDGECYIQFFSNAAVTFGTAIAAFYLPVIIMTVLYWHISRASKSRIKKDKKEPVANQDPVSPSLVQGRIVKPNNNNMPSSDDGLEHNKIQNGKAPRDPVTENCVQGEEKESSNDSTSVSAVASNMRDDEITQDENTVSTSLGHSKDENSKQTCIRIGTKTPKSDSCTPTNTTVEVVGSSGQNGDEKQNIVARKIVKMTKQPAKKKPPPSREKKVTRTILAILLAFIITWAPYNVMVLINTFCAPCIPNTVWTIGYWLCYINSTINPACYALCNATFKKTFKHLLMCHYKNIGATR

outcome, inactive:
CCN(Cc1ccccc1Cl)C(=O)C1CCN(S(=O)(=O)c2ccc3[nH]ncc3c2)CC1
CCN(Cc1ccccc1)C(=O)C1CCN(S(=O)(=O)c2ccc3c(c2)OCCO3)CC1
CCN(Cc1ccccc1)C(=O)C1CCN(S(=O)(=O)c2ccc(OC)cc2)CC1
CCN(C(=O)C1CCN(S(=O)(=O)c2ccc(OC)cc2)CC1)[C@H](C)c1ccccc1
CCN(Cc1ccccc1C(F)(F)F)C(=O)C1CCN(S(=O)(=O)c2ccc3[nH]ncc3c2)CC1
CCN(C(=O)C1CCN(S(=O)(=O)c2ccc3[nH]ncc3c2)CC1)[C@H](C)c1ccccc1

Reference: PubChem BioAssay AID743096 (Vanderbilt Specialized Chemistry Center, 2013)
